The values below come from PubChem BioAssay (Tox21).

The structures appear in SMILES notation. Records with an inconclusive call do not appear. Where a call stands in place of a potency, no number is given. Active and inactive are the calls of the source. The call rests on the fitted dose curve; in most records, active means well fitted cell-killing curve with a large enough effect in the repeat runs; inconclusive means weak or mixed curves, or effect the other way; inactive means flat fitted curve, though single readings scatter.

The assay is described as follows: qHTS assay to identify small molecule antagonists of the constitutive androstane receptor (CAR) signaling pathway - cell viability counter screen (AID 1224837). Further: nearly all actives have a fitted effect of over 45% in size. Particulars: HepG2-CYP2B6-hCAR viability, CellTiter-Fluor, 23 h, co-treated with 50 nM CITCO; series mostly up to 92.4 µM. From the text:
National Center for Advancing Translational Sciences [NCATS]
NIH Chemical Genomics Center [NCGC]
U.S. Environmental Protection Agency [EPA]
National Institutes of Environmental Health Sciences [NIEHS]
National Toxicology Program [NTP]
U.S. Food and Drug Administration [FDA]
The constitutive androstane receptor (CAR) is a nuclear receptor which regulates multiple drug metabolizing enzymes (DMEs) and transporters. Activating CAR will generally increase the transcription and subsequent translation of CYP2B6 and CYP3A4. These two DMEs represent about 50% of the drug metabolizing potential in the body. When CAR is deactivated, the metabolizing potential in the body will decrease, subsequently increasing the toxicity in the body or lowering the therapeutic potential of a pro-drug. Recently, there have also been studies performed indicating CARs role in energy metabolism and cancer therapy. Therefore, inhibiting CARs activity could have a potential effect on diabetes and cancer. Identifying environmental toxins and compounds which modulate CAR, through the use of the Tox21 10K compound collection, will be an important step in determining the toxicity and potential therapeutic effects these factors will have on the human body. To differentiate true CAR antagonists from cytotoxic substances, the assay is multiplexed with a cell viability assay.
Tox21 Assay Protocol Summary:
A double-stable (hCAR and CYP2B6-2.2kb) transfected cell line, derived from human hepatoma (HepG2) cells, was utilized for the duration of the quantitative high-throughput screens. The HepG2-CYP2B6-hCAR cells were dispensed at 2500 cells/4 uL/well in 1536-well white solid bottom plates using a Multidrop Combi. After the assay plates were incubated at 37 C/5% CO2 for 4 hrs, 23 nL of compounds at 15 concentrations (from 5-48 columns) or positive control (from 1 to 4 columns) were transferred to the assay plates using a Pintool station. One uL of CITCO (final concentration = 50 nM) was added, using a Flying Reagent Dispenser, inside each well. After a 23 hr incubation period at 37 C/5% CO2, 1 uL of CellTiter-Fluor reagent was added into each well of the assay plates using a Flying Reagent Dispenser. The fluorescence intensity in the plates was then measured using a ViewLux plate reader.
(qHTS replaces the single test concentration by a dilution series.)
Consider `CCCCCCOc1ccc(N)cc1`, for which the Potency entry was “inactive”. For the compound `O=C(O)CN(CCN(CC(=O)O)CC(=O)O)CCN(CC(=O)O)CC(=O)O`, the activity change, negative = cytotoxicity was -28.8% [at 19 µM] (inactive). `NCCCN1CCN(CCCN)CC1`: the Potency result is “inactive”. Still for that read-out and setting: then `C[C@@H](N)C(=O)O`, with “inactive”; and `C=CCc1cc(OC)c(O)c(C(=O)NCCO)c1`, with “inactive”; and `NNS(=O)(=O)c1ccc(Oc2ccc(S(=O)(=O)NN)cc2)cc1`, with “inactive”. Consider `CS(=O)(=O)c1ccc([C@@H](O)[C@@H](CF)NC(=O)C(Cl)Cl)cc1`, for which the Potency entry is “inactive”. For the compound `CCc1cc(Cl)c(OC)c(C(=O)NC[C@@H]2CCCN2CC)c1O`, the Potency result was “inactive”. For `O=C1CCN(c2ccccc2)N1`, the Potency result is “inactive”. For `CCCOCCC`, the Potency entry is “inactive”. As for `OCCN(CCO)CCN(CCO)CCO`, the Potency entry was “inactive”. Turning to `OCC(CBr)(CBr)CBr`, the Potency result is “inactive”. As for `C1CCOC1`, the Potency entry is “inactive”. `O=C1CCCCCCCCCCC(=O)OCCO1`: the Potency result is “inactive”. The same measure, in the same setting: next, `CC/C=C\CCOC(=O)C(C)C`: “inactive”; `Oc1ccccc1C=NCc1ccccc1`: “inactive”; `C=CC1CO1` (stereo not given): “inactive”. Regarding `CO[Si](C)(C)OC`, the Potency entry was “inactive”.

`CCCNC(C)C(=O)Nc1c(C)csc1C(=O)OC` (stereo not given): the Potency result is “inactive”.

As for `C=C(C)C(=O)OCCOP(=O)(O)O`, the Potency result is “inactive”. Same read-out and setting: next, `CN1CCN(N)CC1`: “inactive”. With `O=c1oc2c(O)c(O)cc3c(=O)oc4c(O)c(O)cc1c4c23`, the activity change, negative = cytotoxicity is 9.67% [at 19 µM] (inactive). As for `CCCCCCCCCCCCOCCOS(=O)(=O)O`, the Potency result is “inactive”. Turning to `NCCC(O)(P(=O)(O)O)P(=O)(O)O`, the Potency entry is “inactive”.

In the case of `CC(C)=CCC[C@](C)(O)[C@@H]1CC=C(C)CC1`, the Potency entry was “inactive”. In the case of `COc1ccc(S(=O)(=O)Nc2nnc(CC(C)C)s2)cc1`, the Potency entry was “inactive”. As to `CCc1cc2cc(OC)c(OC)cc2c(Cc2ccccc2)n1`, the Potency entry was “inactive”. For the compound `CC1CN(c2ccccc2)NC1=O` (stereo not given), the Potency entry is “inactive”. In the case of `O=C(CCCl)NCc1ccccc1`, the Potency entry is “inactive”. Consider `NC(=O)Cc1cccc(C(=O)c2ccccc2)c1N`, for which the Potency result was “inactive”. On the same count and under the same terms, next, `CCCCc1ccc2nc(NC(=O)OC)[nH]c2c1`: “inactive”. Turning to `O=S(=O)(O)C(F)(F)F`, the Potency result is “inactive”. On to `CCCCCCn1c(=O)c2c(ncn2C)n(C)c1=O`, for which the Potency result was “inactive”. With `CCCCCCCCCCCCCCCCOP(=O)([O-])OCC[N+](C)(C)C`, the Potency entry is “inactive”. As to `CC(=O)Nc1ccc(C)c(Cl)c1`, the Potency entry is “inactive”. For `OCc1c2ccccc2cc2ccccc12`, the Potency entry is “inactive”. For `CCN(CC)CCOc1ccc(Cc2ccccc2)cc1`, the Potency entry is “inactive”.

With `NC1=NCC2c3ccccc3Cc3ccccc3N12` (stereo not given), the Potency result was “inactive”.

For the compound `CCOC(=O)[C@H](CCc1ccccc1)N[C@@H](C)C(=O)N1Cc2cc(OC)c(OC)cc2C[C@H]1C(=O)O`, the Potency entry is “inactive”. As for `CCCc1c2oc(C(=O)O)cc(=O)c2cc2c(=O)cc(C(=O)O)n(CC)c12`, the Potency entry is “inactive”.
